Source: PubChem
Most compounds without a hit are left out; they make up all but 3.5% or so of the library.
FBW7 act = activators of human E3 ligase FBW7; Q969H0; AlphaScreen FBW7–phospho-cyclin E peptide binding, activator screen; normalized activity (activation), % at 26.1 µM; 0.13% of 650,000 active; AID 1259310; in the data active = normalized activity above about 1.9%;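 also: purified mutant Fbw7 with reduced substrate affinity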
GPR151 activ = activators of human GPR151; Q8TDV0; PathHunter beta-arrestin GPR151 cells, luminescence; activation, % at 11.2 µM; 1% of 650,000 active; in the data active = activation above about 4.9%;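 also: 0% = median of compound wells and 100% = cells with positive control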
TEAD-YAP inh = TEAD-YAP interaction inhibition; inhibition, % at 9.12 µM; HEK-TIYL cells, TEAD-Gal4/YAP UAS-luciferase luminescence; AID 1259422; 1.4% of 640,000 active; in the data active = inhibition above about 32%;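 also: 0% = median of test compound wells and 100% = reference inhibitor wells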
MITF inh = inhibitors of human MITF; AID 1259374; 0.91% of 650,000 active; AlphaScreen MITF homodimerization, bead proximity signal; inhibition, % at 2.6 µM; O75030; in the data active = inhibition above about 50%;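 also: 0% = vehicle wells with protein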
Target sequence (O75030 whole entry, looked up): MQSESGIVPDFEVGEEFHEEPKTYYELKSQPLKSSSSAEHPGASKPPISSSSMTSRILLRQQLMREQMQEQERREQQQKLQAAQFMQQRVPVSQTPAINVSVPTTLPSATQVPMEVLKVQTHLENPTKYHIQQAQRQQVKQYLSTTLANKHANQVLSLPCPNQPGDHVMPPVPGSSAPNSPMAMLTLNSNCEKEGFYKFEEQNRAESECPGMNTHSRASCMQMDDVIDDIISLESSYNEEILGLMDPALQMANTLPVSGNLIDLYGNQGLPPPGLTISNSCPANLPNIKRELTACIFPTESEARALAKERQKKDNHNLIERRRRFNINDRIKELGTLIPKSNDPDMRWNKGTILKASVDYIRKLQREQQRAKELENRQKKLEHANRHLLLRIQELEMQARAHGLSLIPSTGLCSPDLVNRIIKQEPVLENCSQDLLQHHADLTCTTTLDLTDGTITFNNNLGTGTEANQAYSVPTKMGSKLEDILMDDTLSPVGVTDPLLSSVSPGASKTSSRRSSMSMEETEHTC
Active calls of the source: *; ! = not active in a repeat.

SMILES	FBW7 act	GPR151 activ	TEAD-YAP inh	MITF inh
O=C1C(=O)c2cc([N+](=O)[O-])ccc2-c2ccc([N+](=O)[O-])cc21	-1	1	53*	15
O=c1c(CN2CCN(c3ccccn3)CC2)coc2ccccc12	0	-1	38*	40
Cc1cc(C)cc(NC(=O)c2nc3nc(C)cc(C)n3n2)c1	0	0	-6	9
Clc1ncnc2sc3c(c12)CCCC3	0	0	-1	13
CCCOC(=O)Oc1ccc2c(=O)c(-c3ccc(Cl)cc3)c(C(F)(F)F)oc2c1	0	-1	-20	-3
CC(=O)c1ccc(OCc2cc(C(=O)N(C)C(C)c3ccon3)no2)cc1 (stereo not given)	0	-2	2	-19
Nc1nccc(-c2ccc3nc(C4COc5ccc(C(=O)NC6CCCCC6)cc5C4)[nH]c3c2)n1 (stereo not given)	6.0*	1	6	0
O=C(COc1ccc(Cl)cc1Cl)OCCN1CCOCC1	0	-1	-7	4
CCCc1cc(CN(C)C(=O)CCC2(Cc3ccco3)CCC(=O)N2)[nH]n1 (stereo not given)	0	4	-10	6
Nc1nc(SCC(=O)N2CCN(C(c3ccccc3)c3ccccc3)CC2)n[nH]1	0	2	5	13
CC(=O)Nc1ccc(NC(=O)c2cnc(-c3csc4ccccc34)s2)cc1	0	-3	-4	-3
COc1cc(N)c(-c2nc3ccccc3[nH]2)cc1OC	1	-7	46*	16
O=C(Nc1ccc2c(c1)OC(F)(F)O2)c1cc([N+](=O)[O-])ccc1Cl	0	0	68*	5
COc1ccc2nc(NC(=O)c3ccco3)sc2c1	0	-8	42*	5
c1c2c(cc3sc(N4CCOCC4)nc13)OCCO2	0	-6	69*	15
Cc1ccc(Cn2cnc3ccccc32)cc1	0	1	17	18
COc1ccc(Cn2c(=O)c3ncccc3n(Cc3ccccc3F)c2=O)cc1	0	1	-1	13
Cc1ccc(/C=C(/C#N)C(=O)Nc2ccc(Cl)cc2[N+](=O)[O-])cc1	0	2	-9	4
CC(C)CNC(=O)C1CC(=O)c2sc(NC(=O)C3CCC3)nc2C1 (stereo not given)	0	1	-32	-9
CC(=O)N(C1=C(N2CCN(C)CC2)C(=O)c2ccccc2C1=O)c1cccc(F)c1	0	-2	88*	-2
COc1cc(/C=N/N=C2/NC(=O)C(CC(=O)Nc3cccc(C)c3C)S2)ccc1O (stereo not given)	0	1	-6	16
N[C@@H]1CC[C@H](C(=O)Nc2ccc3[nH]ncc3c2)C1	1	-2	1	10
CS(=O)(=O)N(CC(=O)N/N=C/c1cc(Cl)cc(Cl)c1O)c1ccccc1	0	1	58*	8
CC(C)CC(=O)Nc1ccc(S(=O)(=O)N2CCC(c3nc4ccccc4[nH]3)CC2)cc1	0	1	34*	20
O=C(CCCCn1c(=O)c2ccccc2n(Cc2ccccc2)c1=O)NCc1cccs1	0	0	38*	0
SMILES	FBW7 act	GPR151 activ	TEAD-YAP inh	MITF inh
CCCNc1ccc2ncc(-c3ccc(O)c(OC)c3)n2n1	0	0	71*	-1
CCOc1ccc2nc(SCC(=O)NCC3CCCO3)c(C#N)cc2c1 (stereo not given)	0	-1	-2	6
O=C(Nc1ccc2[nH]ncc2c1)c1cc(O[C@H]2CCNC2)ccn1	0	1	43*	11
O=C(CSc1nnc2sc3ccccc3n12)NCc1ccccc1	0	1	46*	8
COc1ccccc1C(=O)Nc1ccnn1C1CCN(Cc2cccc(C(C)=O)c2)CC1	0	1	-7	-3
CCc1nc2ccc(Nc3nccc(-c4cncc(N5CCOCC5)c4)n3)cc2o1	1	1	34*	17
CCN(CC)c1ccc2cc(I)c(=O)oc2c1	2.9*	0	-28	-10
COc1ccccc1-c1nc(Cn2cnc3cc(C)c(C)cc32)no1	1	3	33*	-3
c1ccc(Nc2nc3nonc3nc2N2CCCCCC2)cc1	0	2	37*	-8
CC(C)(C)c1ccc(-c2ccc(OCCN3CCCC3=O)nc2)cc1	0	1	52*	7
COC(=O)C(Cc1ccccc1)NC(=O)C(Cc1ccccc1)NC(=O)OCc1ccccc1 (stereo not given)	0	1	1	-6
COC(CN(C)c1ccc(-c2ccc(O)cc2)cn1)OC	0	1	64*	9
CC(C)=N/N=C1/NC(=O)C(CC(=O)Nc2ccccc2Br)S1 (stereo not given)	0	1	7	-4
CCCCOc1ccc(C2C=C(Nc3ccc(CC)cc3)C(=O)N2c2ccc(CC)cc2)cc1 (stereo not given)	0	0	8	6
O=C(Nc1ccc(-c2nc3ccccc3[nH]2)cc1)c1ccc(=O)n(Cc2ccccc2)n1	0	1	34*	6
CCSc1nnc(NC(=O)CC(NC(=O)c2ccccc2)c2ccccc2)s1 (stereo not given)	0	1	5	8
O=C(OCCOCCNc1ccc([N+](=O)[O-])cc1[N+](=O)[O-])c1cc(F)c(F)cc1Cl	0	-1	1	-10
O=C1c2c(O)cc(O)cc2OC(c2ccc(O)c(O)c2)C1O (stereo not given)	0	2	-1	14
Cc1ccccc1NC(=O)COc1ccc(C=O)cc1	0	1	8	3
COc1cc(/C=N\NC(=O)c2c(C)nc3ccc(Cl)cn23)cc(OC)c1OC	0	0	5	5
O=C(CC(SCc1ccco1)c1cccc([N+](=O)[O-])c1)c1ccco1 (stereo not given)	0	-2	-1	10
Cc1ccc(S(=O)(=O)N2CCOCC2)c(C)c1N1CCCC1=O	0	-1	5	7
Cn1cnnc1SCc1cc(=O)c(OC(=O)c2ccc(C(C)(C)C)cc2)co1	0	3	-5	-1
CCc1ccc(NC(=O)c2ccc(F)c(S(=O)(=O)NCc3ccc(C)cc3)c2)cc1	0	2	-4	-6
COc1ccc(NC(=O)/C(C#N)=C\c2ccc(N(C)C)o2)cc1	0	2	33*	-16
SMILES	FBW7 act	GPR151 activ	TEAD-YAP inh	MITF inh
CSc1ccc2nc(NC(=O)c3ccccc3C)sc2c1	0	-6	-39	5
O=c1oc2c(O)c(O)cc3c(=O)oc4c(O)c(O)cc1c4c23	0	0	-3	94*!
COc1ccccc1/C=C(\NC(=O)c1ccccc1)C(=O)Nc1ccccc1OC	0	2	-6	9
C(=N\Nc1nncc2ccccc12)/c1ccc2c(c1)OCCO2	0	-8	98*	1
COc1ccc(S(=O)(=O)N2c3cc(C)ccc3C(C)=CC2(C)C)cc1	0	1	63*	6
COc1ccc(CNc2ccnc3c(-c4ccc(OC)cc4)cnn23)cc1	0	2	12	-1
C=CCNC(=O)C(=O)Nc1cccc(Br)c1	0	-1	-21	6
COc1ccc(CCN2C(=S)N(c3ccc(Cl)cc3)C(=O)C2CC(=O)Nc2ccccc2)cc1OC (stereo not given)	0	0	0	-2
